Test results taken from ChEMBL document CHEMBL3988442, “University of Dundee, Small-Polar-MMV Screening Library” (2021).
For some assays here: Measured potencies and affinities stand elsewhere.

Assays:
Design in all cases: scale not given: direction of the effect not stated beside the values
[1] = target: Protein translocase subunit SecA (Escherichia coli (strain K12)) (UniProt P10408); experiment: Assay to Identify E. coli SecA ATPase Inhibitors; assay type: functional; conditions: 30 µM
[2] = target: T1, Ubiquitin-activating enzyme e1, putative (Leishmania donovani (strain BPK282A1)) (UniProt E9BSI1); experiment: Leishmania donovani Ubiquitin Activating Enzyme (LdE1); assay type: functional; conditions: 30 µM
T1 sequence (whole entry): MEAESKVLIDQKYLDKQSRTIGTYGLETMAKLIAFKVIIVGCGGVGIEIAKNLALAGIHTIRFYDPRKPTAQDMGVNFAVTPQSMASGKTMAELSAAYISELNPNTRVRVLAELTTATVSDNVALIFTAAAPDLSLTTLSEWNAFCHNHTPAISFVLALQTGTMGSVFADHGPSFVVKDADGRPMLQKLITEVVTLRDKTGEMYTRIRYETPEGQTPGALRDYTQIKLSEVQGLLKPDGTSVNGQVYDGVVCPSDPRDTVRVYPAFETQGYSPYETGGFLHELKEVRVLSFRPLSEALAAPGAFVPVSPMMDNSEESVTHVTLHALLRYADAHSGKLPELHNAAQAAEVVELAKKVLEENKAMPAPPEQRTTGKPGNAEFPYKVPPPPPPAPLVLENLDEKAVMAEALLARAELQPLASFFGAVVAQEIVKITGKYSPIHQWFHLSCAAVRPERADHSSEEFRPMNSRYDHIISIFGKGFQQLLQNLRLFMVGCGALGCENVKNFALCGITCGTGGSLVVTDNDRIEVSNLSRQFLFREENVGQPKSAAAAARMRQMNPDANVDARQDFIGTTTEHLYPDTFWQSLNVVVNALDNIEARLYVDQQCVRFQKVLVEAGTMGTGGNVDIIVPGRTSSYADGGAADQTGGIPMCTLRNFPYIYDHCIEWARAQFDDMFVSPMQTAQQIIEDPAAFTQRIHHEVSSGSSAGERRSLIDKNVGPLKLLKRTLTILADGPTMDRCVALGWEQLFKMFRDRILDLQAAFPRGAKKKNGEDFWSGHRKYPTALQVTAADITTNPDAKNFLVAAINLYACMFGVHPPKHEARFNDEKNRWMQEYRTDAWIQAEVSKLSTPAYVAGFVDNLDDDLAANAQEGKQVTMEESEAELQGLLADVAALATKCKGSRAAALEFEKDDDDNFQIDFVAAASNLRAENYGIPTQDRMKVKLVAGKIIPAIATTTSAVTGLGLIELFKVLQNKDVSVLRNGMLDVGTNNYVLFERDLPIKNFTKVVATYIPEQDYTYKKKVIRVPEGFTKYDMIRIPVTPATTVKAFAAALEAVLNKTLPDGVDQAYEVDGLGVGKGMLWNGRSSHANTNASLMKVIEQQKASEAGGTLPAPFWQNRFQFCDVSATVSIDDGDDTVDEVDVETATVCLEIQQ

[3] = target: AMP-activated protein kinase, AMPK (Homo sapiens) (UniProt P54646+O43741+P54619+Q9UGJ0+Q9Y478+Q13131+Q9UGI9); experiment: AMP-dependent Kinase enzyme assay. An in vitro enzyme assay that detects ADP turnover that is directly proportional to AMPK activity. This uses naive AMPK that is activated during the assay with MK-8722; assay type: functional; conditions: 30 µM
[4] = target: Sialic acid-binding Ig-like lectin 9 (Homo sapiens) (UniProt Q9Y336); experiment: Hs-Siglec9 ALPHAscreen SOP 20170721; conditions: 10 µM
Sequence of Sialic acid-binding Ig-like lectin 9 (Homo sapiens) (Q9Y336 whole entry): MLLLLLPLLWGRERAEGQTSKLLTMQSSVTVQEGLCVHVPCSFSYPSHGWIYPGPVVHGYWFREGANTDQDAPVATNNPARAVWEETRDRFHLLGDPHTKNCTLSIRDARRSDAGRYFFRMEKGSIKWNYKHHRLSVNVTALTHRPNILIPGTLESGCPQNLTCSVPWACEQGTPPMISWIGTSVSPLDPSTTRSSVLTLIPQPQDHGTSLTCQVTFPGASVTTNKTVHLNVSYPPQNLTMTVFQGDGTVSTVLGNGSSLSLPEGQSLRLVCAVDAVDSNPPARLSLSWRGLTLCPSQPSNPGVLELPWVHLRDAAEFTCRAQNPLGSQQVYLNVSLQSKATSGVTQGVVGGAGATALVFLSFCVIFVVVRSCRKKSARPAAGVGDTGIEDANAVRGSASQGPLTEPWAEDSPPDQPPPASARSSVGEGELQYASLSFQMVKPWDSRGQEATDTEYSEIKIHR

Trypanosoma cruzi = experiment: Trypanosoma cruzi phosphomannomutase and mannose-1-phosphate guanylyltransferase assay; assay type: functional; conditions: 10 µM
[5] = target: T2, Arginase-2, mitochondrial (Homo sapiens) (UniProt P78540); experiment: in vitro enzyme assay to detect the production of urea directly proportional to the activity of Arginase II; assay type: functional; conditions: 33.3 µM; further: in the data most compounds retested in dose-response had high values
T2 sequence (whole entry): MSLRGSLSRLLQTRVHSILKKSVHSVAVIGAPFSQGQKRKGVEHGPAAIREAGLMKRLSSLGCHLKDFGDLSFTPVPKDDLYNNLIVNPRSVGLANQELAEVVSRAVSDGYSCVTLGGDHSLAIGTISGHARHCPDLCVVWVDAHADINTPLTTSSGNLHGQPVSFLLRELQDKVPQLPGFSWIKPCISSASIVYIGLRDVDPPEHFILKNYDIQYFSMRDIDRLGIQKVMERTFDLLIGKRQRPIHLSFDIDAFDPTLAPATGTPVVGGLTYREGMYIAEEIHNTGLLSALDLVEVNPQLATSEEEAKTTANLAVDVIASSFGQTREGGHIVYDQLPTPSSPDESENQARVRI

[6] = target: T3, Proteasome subunit beta (Trypanosoma cruzi) (UniProt O96673); experiment: Trypanosoma cruzi proteasome chymotrypsin-like activity (TcProtChymo) assay.; further: in the data most compounds retested in dose-response had high values; assay type: functional; conditions: 9.37 µM
T3 sequence (whole entry): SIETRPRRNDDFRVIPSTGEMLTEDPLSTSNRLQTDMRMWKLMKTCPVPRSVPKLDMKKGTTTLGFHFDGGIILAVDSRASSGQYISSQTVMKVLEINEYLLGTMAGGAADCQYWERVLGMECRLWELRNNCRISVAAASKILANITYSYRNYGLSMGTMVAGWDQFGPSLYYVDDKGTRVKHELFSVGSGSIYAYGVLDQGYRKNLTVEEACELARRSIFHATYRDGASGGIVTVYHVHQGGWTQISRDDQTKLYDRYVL

Homo sapiens = species: Homo sapiens; experiment: To identify inhibition of the IFN signalling (Jak-Stat) pathway via expression of an eGFP reporter gene under the control of an IFN-stimulated response element (ISRE) containing MxA promoter.; assay type: functional; conditions: 30 µM
[7] = target: T4, Tyrosyl-tRNA synthetase, putative (Trypanosoma cruzi (strain CL Brener)) (UniProt Q4DSP6); experiment: Trypanosoma cruzi tyrosyl tRNA synthetase (TcYRS) _High Tyrosine SOP; assay type: functional; conditions: 30 µM; further: in the data most compounds retested in dose-response had high values
T4 sequence (whole entry): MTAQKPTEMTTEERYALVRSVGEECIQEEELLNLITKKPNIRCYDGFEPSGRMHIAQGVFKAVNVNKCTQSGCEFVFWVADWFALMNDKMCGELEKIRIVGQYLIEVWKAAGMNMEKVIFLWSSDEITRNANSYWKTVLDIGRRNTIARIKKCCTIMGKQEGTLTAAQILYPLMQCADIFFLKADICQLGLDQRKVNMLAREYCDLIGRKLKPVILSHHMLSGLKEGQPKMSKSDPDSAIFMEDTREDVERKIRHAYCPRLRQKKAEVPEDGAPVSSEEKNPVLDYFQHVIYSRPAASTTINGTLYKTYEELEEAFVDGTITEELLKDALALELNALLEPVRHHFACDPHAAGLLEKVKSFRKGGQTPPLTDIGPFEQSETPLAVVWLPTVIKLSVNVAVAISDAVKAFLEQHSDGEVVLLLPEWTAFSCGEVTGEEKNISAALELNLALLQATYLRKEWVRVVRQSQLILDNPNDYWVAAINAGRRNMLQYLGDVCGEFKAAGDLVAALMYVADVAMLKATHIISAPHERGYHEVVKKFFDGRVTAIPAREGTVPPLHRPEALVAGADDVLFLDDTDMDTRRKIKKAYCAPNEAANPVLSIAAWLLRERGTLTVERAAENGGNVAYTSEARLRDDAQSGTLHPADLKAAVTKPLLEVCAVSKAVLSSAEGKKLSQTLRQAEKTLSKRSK

[8] = target: T4, Tyrosyl-tRNA synthetase, putative (Trypanosoma cruzi (strain CL Brener)); experiment: Trypanosoma cruzi tyrosyl tRNA synthetase (TcYRS) SOP; assay type: functional; conditions: 30 µM
[9] = target: Chromo domain-containing protein 1 (Saccharomyces cerevisiae (strain ATCC 204508 / S288c) (Baker's yeast)) (UniProt P32657); experiment: ScCHD-1 Enzyme Inhibition Assay; assay type: functional; conditions: 30 µM; further: in the data most compounds retested in dose-response had high values
Sequence of Chromo domain-containing protein 1 (Saccharomyces cerevisiae (strain ATCC 204508 / S288c) (Baker's yeast)) (P32657 whole entry, the tested form may be a part): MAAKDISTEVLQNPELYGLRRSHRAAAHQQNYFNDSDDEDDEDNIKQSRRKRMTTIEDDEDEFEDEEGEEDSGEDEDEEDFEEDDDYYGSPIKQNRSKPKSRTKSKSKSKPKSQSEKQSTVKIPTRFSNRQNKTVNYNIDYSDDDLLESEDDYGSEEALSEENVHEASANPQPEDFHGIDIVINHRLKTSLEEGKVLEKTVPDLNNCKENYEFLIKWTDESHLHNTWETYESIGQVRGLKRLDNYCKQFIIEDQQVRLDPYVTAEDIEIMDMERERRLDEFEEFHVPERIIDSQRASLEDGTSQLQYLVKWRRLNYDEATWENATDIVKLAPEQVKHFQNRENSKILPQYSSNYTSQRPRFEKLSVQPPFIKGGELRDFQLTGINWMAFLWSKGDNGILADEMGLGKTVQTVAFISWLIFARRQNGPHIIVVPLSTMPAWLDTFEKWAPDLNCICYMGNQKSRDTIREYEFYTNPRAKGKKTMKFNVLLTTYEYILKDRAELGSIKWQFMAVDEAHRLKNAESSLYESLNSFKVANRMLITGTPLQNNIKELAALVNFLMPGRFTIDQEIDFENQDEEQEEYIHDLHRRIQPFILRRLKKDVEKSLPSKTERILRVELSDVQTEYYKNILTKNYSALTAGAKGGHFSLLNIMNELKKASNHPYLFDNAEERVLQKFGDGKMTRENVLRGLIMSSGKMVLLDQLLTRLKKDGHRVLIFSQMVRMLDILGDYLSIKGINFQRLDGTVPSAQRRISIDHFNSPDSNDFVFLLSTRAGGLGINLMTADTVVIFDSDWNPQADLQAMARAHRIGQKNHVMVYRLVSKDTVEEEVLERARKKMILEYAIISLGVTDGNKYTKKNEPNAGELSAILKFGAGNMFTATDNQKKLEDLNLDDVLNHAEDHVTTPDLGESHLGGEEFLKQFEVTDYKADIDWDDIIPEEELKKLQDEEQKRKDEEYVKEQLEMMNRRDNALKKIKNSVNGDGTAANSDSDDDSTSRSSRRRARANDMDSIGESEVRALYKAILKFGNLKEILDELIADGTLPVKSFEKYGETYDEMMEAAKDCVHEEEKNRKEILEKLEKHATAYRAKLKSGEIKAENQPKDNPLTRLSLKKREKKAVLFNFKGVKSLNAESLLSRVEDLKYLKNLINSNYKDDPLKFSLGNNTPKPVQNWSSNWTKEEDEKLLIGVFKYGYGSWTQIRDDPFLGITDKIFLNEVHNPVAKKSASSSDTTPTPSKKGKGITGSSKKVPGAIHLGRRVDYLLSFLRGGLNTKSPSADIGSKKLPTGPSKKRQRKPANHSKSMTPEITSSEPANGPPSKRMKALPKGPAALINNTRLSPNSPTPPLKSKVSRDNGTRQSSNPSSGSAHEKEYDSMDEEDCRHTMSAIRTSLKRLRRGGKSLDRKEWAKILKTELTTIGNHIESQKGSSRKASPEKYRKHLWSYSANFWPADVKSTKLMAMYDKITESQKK

Sequence of Protein translocase subunit SecA (Escherichia coli (strain K12)) (P10408 whole entry): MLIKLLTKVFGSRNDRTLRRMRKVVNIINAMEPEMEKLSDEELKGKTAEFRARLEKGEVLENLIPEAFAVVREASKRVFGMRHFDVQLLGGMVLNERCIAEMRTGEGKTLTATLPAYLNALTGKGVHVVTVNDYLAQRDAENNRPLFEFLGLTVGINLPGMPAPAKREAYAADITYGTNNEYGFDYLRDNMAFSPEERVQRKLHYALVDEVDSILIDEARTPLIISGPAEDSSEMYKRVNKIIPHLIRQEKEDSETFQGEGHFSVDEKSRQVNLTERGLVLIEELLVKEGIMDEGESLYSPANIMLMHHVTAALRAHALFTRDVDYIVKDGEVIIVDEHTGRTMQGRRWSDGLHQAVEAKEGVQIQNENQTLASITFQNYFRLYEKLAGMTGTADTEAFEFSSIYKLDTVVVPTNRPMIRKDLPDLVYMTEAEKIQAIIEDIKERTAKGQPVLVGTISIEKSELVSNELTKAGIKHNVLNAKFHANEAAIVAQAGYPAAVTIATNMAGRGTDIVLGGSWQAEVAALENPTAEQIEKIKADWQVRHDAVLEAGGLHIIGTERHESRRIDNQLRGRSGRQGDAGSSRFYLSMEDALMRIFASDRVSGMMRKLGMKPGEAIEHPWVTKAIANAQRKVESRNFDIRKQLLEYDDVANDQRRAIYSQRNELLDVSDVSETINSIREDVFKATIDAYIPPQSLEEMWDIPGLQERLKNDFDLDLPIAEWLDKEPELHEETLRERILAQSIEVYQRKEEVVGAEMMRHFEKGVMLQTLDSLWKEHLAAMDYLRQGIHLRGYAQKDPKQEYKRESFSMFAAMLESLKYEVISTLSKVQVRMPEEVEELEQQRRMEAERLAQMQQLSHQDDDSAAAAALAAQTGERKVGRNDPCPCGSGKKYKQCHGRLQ

| Structure (SMILES) | Percent Effect [1] [%] | Percent Effect [2] [%] | Percent Effect [3] [%] | Percent Effect [4] [%] | Percent Effect (Trypanosoma cruzi) [%] | Percent Effect [5] [%] | Percent Effect [6] [%] | Percent Effect (Homo sapiens) [%] | Percent Effect [7] [%] | Percent Effect [8] [%] | Percent Effect [9] [%] |
| --- | --- | --- | --- | --- | --- | --- | --- | --- | --- | --- | --- |
| CC(C)NC(=O)N1CCN(S(=O)(=O)C2CC2)CC2(CC(=O)N(C)C2)C1 (configuration not stated) | -4.24 | 10.4 | 5.32 | -0.477 | 5.23 | -5.81 | -2.79 | 12.6 | 1.06 | 6.41 | -4.42 |
| COc1ccc(CN(C)Cc2nc3c(cnn3C)c(=O)[nH]2)cc1OC | -1.17 | 13.9 | 4.17 | 3.18 | -3.18 | 2.8 | 16.5 | 11.6 | 7.29 | 7.59 | -3.45 |
| CCCS(=O)(=O)c1ncc(CN2CCC(CO)CC2)n1CC1CCCO1 (configuration not stated) | 0.687 | -6.94 | -2.25 | -1.43 | -5.34 | 0.442 | 4.74 | -4.14 | 0 | -7.69 | 5.71 |
| NC(=O)c1cc(C2CCCN(C(=O)CCc3ccsc3)C2)n[nH]1 (configuration not stated) | -9.05 | 5.2 | 5.08 | -5.24 | -5.43 | -1.78 | -5.57 | 30.9 | 3.88 | 7.32 | -4.93 |
| O=C(NC1CC1)[C@H]1C[C@H]2OCC[C@H]2N(CC2CCOCC2)C1 | -7.27 | 0 | 1.56 | 2.95 | -3.28 | -51.1 | 7.18 | 3.71 | 5.21 | -2.5 | 319 |
| Cc1cc(CN2CCC(c3ccnn3CCO)CC2)no1 | -3.65 | 20.2 | -6.78 | 7.01 | 6.7 | 3.8 | 7.45 | -6.11 | 4.43 | 21.5 | -6.58 |
| CCN1C[C@H]2CCN(C(=O)NC3CCCC3)CC[C@H]2S1(=O)=O | 2.4 | 14.7 | 2.73 | -7.67 | -3.54 | -5.81 | 15.5 | 2.2 | 1.06 | 5.13 | -7.62 |
| CCc1nnc2n1CCN(C(=O)Cc1csc(-c3ccco3)n1)C2 | -4.35 | 15.2 | -5.8 | 9.4 | -1.04 | 3.8 | 8.76 | 13.3 | 4.43 | 11.4 | -4.32 |
| Cn1cnc2c1CCN(CCCOc1ccc(C#N)cc1)C2 | -7.51 | 2.53 | -0.357 | -0.18 | -2.93 | -1.14 | 5.98 | 20.4 | -0.493 | -1.27 | -3.4 |
| COc1cccc(S(=O)(=O)CCN2CCC3(CC2)OCCO3)c1 | -7.81 | 2.67 | -4.97 | 6.11 | 3.99 | 5.21 | 6.45 | 6.75 | 3.83 | 6.17 | -5.65 |
| Cc1cccc(CN2C[C@H]3OC(=O)N(CCCN4CCOCC4)[C@H]3C2)n1 | -5.71 | 5.33 | 0.534 | 17 | 0.682 | 2.08 | 11.9 | 2.81 | 10.4 | 16.1 | -8.08 |
| O=C(c1ccc(Br)s1)N1CCN(Cc2ccc(OC(F)(F)F)cc2)CC1 | -0.131 | -13.7 | 41.1 | 2.45 | -3.72 | -1.82 | 19 | 8.24 | 1.07 | -2.5 | -11.7 |
| Cc1ccc(CN2CCOC3(CCCN(C(=O)c4ccco4)C3)C2)s1 (configuration not stated) | -0.789 | 15.6 | -0.0266 | 8.56 | 5.41 | -19.3 | 17.6 | -8.94 | 6.45 | 13.6 | -2.11 |
| CC(C)NC(=O)c1ccc2c(c1)nc1n2CCN(C(C)C)C1 | -0.173 | 4 | 2.97 | 4.16 | -5.11 | -13.2 | 19.2 | -1.16 | 6.35 | 7.69 | -10.7 |
| CC(C)c1ccc(CN2CCC3(CCCN(c4nncs4)C3)C2)cc1 (configuration not stated) | -5.12 | 2.7 | -2.41 | 37.5 | 9.87 | -1.74 | 1.97 | -25 | 4.3 | 13.6 | -4.2 |
| COc1cccc(OCc2cc(C(=O)NC[C@H]3CCCN3)n[nH]2)c1 | -3.48 | 15.3 | -5.03 | 30.2 | 3.4 | 15.4 | 7.19 | -6.81 | 1.05 | 12.8 | -5.02 |
| CCc1cc(NCCc2ccc(O)cc2)n2nccc2n1 | -0.557 | 5.48 | 93.2 | 6.39 | 2.35 | 25 | 9.58 | 46.2 | 3.23 | 15 | -4.87 |
| CCn1cc(NC(=O)NCC(O)CN2CCCCC2)cn1 (configuration not stated) | -2.01 | 5.2 | 2.67 | 12.4 | 1.27 | 4 | 0.404 | 15.9 | 0 | 2.35 | -9.62 |
| CSc1cccc(CN(C)C(=O)C2CC(=O)N(CCN(C)C)C2)c1 (configuration not stated) | 0.893 | 10.7 | -12.1 | 4.56 | 4.38 | 18.2 | 18.1 | 29.9 | 8.2 | 16.1 | -0.611 |
| O=C(Nc1cnn(CCN2CCOCC2)c1)c1ccccc1O | -4.19 | 26.3 | -17.4 | 2.22 | 3.57 | 4.6 | 16.9 | -2.35 | 6.37 | 19.5 | -12.5 |
| Cn1cccc1C(=O)N1CCN(Cc2ccncc2)c2ncccc2C1 | 1.82 | 13.3 | 9.01 | 8.59 | -4.83 | -57.2 | 12.1 | 13.8 | 8.33 | 10 | -5.07 |
| c1ccc(OCC2CC3(CCN(Cc4ccncc4)CC3)CO2)nc1 (configuration not stated) | -3.46 | 9.33 | 6.58 | 5.09 | -4.13 | -4.4 | 12.2 | -5.36 | 2.12 | 7.69 | -5.62 |
